These results are taken from PubChem BioAssay (EPA / NIEHS).

Activity calls are given as the source filed them. Rule for the calls: active = hit-call score of the fitted dose curve at least 0.9, where 1 is the maximum; inactive = score below 0.9.

Read-out in the assay: CD40, CD40 (gene 958)
Kind of assay: BSK_SAg_CD40: BioMAP Diversity Plus: SAg Assay for CD40 Biomarker Activity (AID 2283088). The note with it: primary human HUVEC with PBMC; actives raise or lower the signal. The method, then: BSK_SAg is a cell-based, multiplexed-readout assay that uses umbilical vein endothelium and peripheral blood mononuclear cells, a human vascular primary cell co-culture, with measurements taken at 24 hours after chemical dosing in a 96-well plate.BSK_SAg_CD40 is one of 10 assay component(s) measured or calculated from the BSK_SAg assay. It is designed to make measurements of enzyme-linked immunosorbent assay, a form of binding reporter, as detected with fluorescence intensity signals by Enzyme-linked immunosorbent assay technology.Data from the assay component BSK_SAg_CD40 was analyzed into 1 assay endpoint. This assay endpoint, BSK_SAg_CD40, was analyzed with bidirectional fitting relative to DMSO as the negative control and baseline of activity. Using a type of binding reporter, gain or loss-of-signal activity can be used to understand changes in the signaling as they relate to the gene CD40. Furthermore, this assay endpoint can be referred to as a primary readout, because this assay has produced multiple assay endpoints where this one serves a signaling function. To generalize the intended target to other relatable targets, this assay endpoint is annotated to the cytokine intended target family, where the subfamily is inflammatory factor.
The levels of cell surface (or secreted, indicated by the prefix "s") biomarker endpoints were measured by ELISA. Overt cytotoxicity to cells in confluent adherent cultures (all systems other than the BT system) was assessed by measuring total protein levels using sulforhodamine B (SRB) staining in parallel cultures at the time of biomarker measurements, indicated as SRB endpoints. For proliferation assays for adherent cell types, individual cell types are cultured at sub-confluence and relative cell numbers quantified by SRB staining at time points optimized for each system (48 h: 3C and CASM3C systems; 72 h: BT and HDF3CGF systems; 96 h: SAg system). SRB was performed by staining cells with 0.1% SRB after fixation with 10% TCA and reading wells at 560 nm.Viability and proliferation of PBMC (T cells) was quantified by Alamar Blue reduction for the SAg and BT systems. For PBMC viability (referred to as PBMC Cytotoxicity within the assay endpoint names), cells were plated (75,000/well in a 96-well plate) and then chemical samples added for 1 h before addition of activators, SEB and TSST-1 (20 ng/mL final concentration each). Cells were incubated for 90 h. Then, Alamar Blue (20 uL/well) (Invitrogen, Cat DAL1100) was added for 6 h, and the plates were read with a fluorescence microplate reader at 546/580 nm (excitation/emission). For PBMC proliferation, cells were plated and activated as above but incubated for only 16 h prior to addition of Alamar Blue. Plates were read after 6 h.
In the case of `COc1ccc(C)cc1N`, the outcome was inactive. One may read the AC50 as the concentration at which the activity in the assay is half-maximal. In the case of `CCc1c(C(=O)NN2CCCCC2)nn(-c2ccc(Cl)cc2Cl)c1-c1ccc(Br)cc1`, the AC50 was 12.2 µM (active). As to `Cc1nc(C)nc(N2C[C@@H](C)N(c3ccnc([C@@H](C)O)n3)[C@@H](C)C2)n1`, the outcome was inactive. `COc1ccc2c(c1)c(CC(=O)O)c(C)n2C(=O)c1ccc(Cl)cc1`: the result was inactive. `CC(C)(C)c1cc(O)c(C(C)(C)C)cc1O`: the AC50 is 11.7 µM (active).

As for `CCNc1cccc(C)c1`, the outcome was inactive. Take `Oc1ccc2c(c1)OC[C@@H](N1CCC(O)(c3ccc(F)cc3)CC1)[C@H]2O`: the outcome was inactive. Still for that read-out and setting: the value for `CCCc1cc(=O)[nH]c(=S)[nH]1` was “inactive”; that for `CC(C)c1ccc(C(=O)N=C(N)N)cc1S(C)(=O)=O` was “inactive”. On to `Cc1ccc(Cl)cc1`, for which the outcome was inactive. With `Clc1cc(Cl)c(Cl)cc1Cl`, the result was inactive. `Cc1nc(-c2ccc3c(c2)CCN(CCC2CCC(NC(=O)/C=C/c4ccc(F)cc4)CC2)CC3)no1` (stereo not given): the AC50 was 6.43 µM (active).

In the case of `CCCCCCC(=O)OCC`, the result was inactive. As to `O=c1c(O)c(-c2ccc(O)c(O)c2)oc2cc(O)cc(O)c12`, the half-maximal activity concentration (AC50) is 36 µM (active).

For `CC(=O)Oc1ccccc1C(=O)O`, the outcome was inactive. Regarding `CN1CCCC1=O`, the result was inactive. As to `CCCCCC(=O)O`, the result was inactive. As for `O=c1[nH]cc(F)c(=O)[nH]1`, the outcome was inactive. Consider `Cc1oc(-c2ccccc2)nc1CCOc1cccc2c1ccn2CCC(=O)O`, for which the outcome was inactive. For the molecule `COc1ccc(S(=O)(=O)N2C(=O)[C@@](c3ccccc3OC)(N3C[C@H](O)C[C@H]3C(=O)N(C)C)c3cc(Cl)ccc32)c(OC)c1`, the AC50 was 20 µM (active). Consider `NS(=O)(=O)c1cc2c(cc1Cl)NCNS2(=O)=O`, for which the outcome was inactive.

For the molecule `CCCCCCCCCCCC(=O)OC`, the outcome was inactive. For `NCC1(Cc2noc(=O)[nH]2)CCCCC1`, the outcome was inactive.

As to `CC1(C)NC(=O)NC1=O`, the result was inactive. In the case of `COC(=O)c1ccc(O)cc1`, the outcome was inactive. With `CNCc1cc(F)ccc1Oc1ccc(Cl)c(Cl)c1`, the AC50 is 36.5 µM (active). Consider `CCCCCCCCCCO`, for which the result was inactive. Take `CC(CO)OC(C)CO` (stereo not given) (tested in a mixture with another compound): the outcome was inactive. `Nc1ccccc1N`: the outcome was inactive.

As to `CCCCCCCCCCC`, the outcome was inactive. In the case of `CCCCC(CC)COC(=O)CC(C(=O)OCC(CC)CCCC)S(=O)(=O)O` (stereo not given), the AC50 was 35.5 µM (active). Consider `COc1cc(-c2nc(NC(=O)c3cc4cc(C)cc(C)c4n3CC(=O)O)sc2CCC2CCCCC2)c(OC)cc1Cl`, for which the AC50 was 3.21 µM (active). Take `Cc1ccc2ncccc2c1`: the outcome was inactive. For `O=C(O)CCCCC(=O)O`, the outcome was inactive. `CN1CCN(Cc2cc(-c3ccc4[nH]c(=O)oc4c3)co2)[C@@H](c2ccc(F)cc2)C1`: the AC50 was 26.8 µM (active). As for `CCCCCCCCCCCCCCCCCC(=O)O`, the AC50 was 25.8 µM (active). For the molecule `CCCCCCCCCCCCCO`, the AC50 is 29.8 µM (active). As for `Cc1cccc(Nc2cc(Cl)nc(SCC(=O)O)n2)c1C`, the outcome was inactive. Same read-out and setting: the value for `Nc1ccc(S(=O)(=O)c2ccc(N)cc2)cc1` was “inactive”; that for `NCCO` was “inactive”.
